Results: PubChem BioAssay (EPA / NIEHS)
Results filed as inconclusive are left out. Active and inactive are the calls of the source. Rule for the calls, unless noted: active = hit-call score of the fitted dose curve at least 0.9, where 1 is the maximum; inactive = score below 0.9.

Assay: CCTE_Harrill_HTTr_CellCount_MCF7: CCTE's Cell Proliferation Assessment for the High-Throughput Transcriptomics (HTTr) Platform, Harrill Lab (AID 2284012; active = hit-call score of the fitted dose curve at least 0.9, where 1 is the maximum;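 note: count of Hoechst-stained nuclei per well by high-content imaging in MCF-7 cells; cells exposed to compound for six hours; intended direction is loss of nuclei count meaning fewer cells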)
Outline: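 Chemicals in eight-point dilution series are added to MCF-7 cells for six hours, nuclei are stained with Hoechst and imaged, and per-well nuclei counts are fitted in both directions relative to DMSO controls.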

Structure (SMILES) | outcome
O=c1ccc2ccccc2o1 | inactive
CCCCCc1ccc(N)cc1 | inactive
CCOC(=O)O[C@H](C)OC(=O)c1ccc2c(c1)cc(C(=O)NC1CCN(C(C)C)CC1)n2Cc1cc(-c2ccc(Cl)s2)on1 | inactive
COc1ccc2cc(S(=O)(=O)N[C@H](CC(=O)N[C@H](Cc3ccc(CN4[C@H](C)CCC[C@@H]4C)cc3)C(=O)N(C)C(C)C)c3ccc4c(c3)OCO4)ccc2c1 | inactive
O=C(O)c1ccccc1-n1cc(C(=O)O)c(=O)c2cc(Nc3c(F)cc(F)cc3Cl)c(Cl)cc21 | inactive

Assay: CCTE_Shafer_MEA_acute_burst_number: CCTE's Neural Acute Assay for Single-Electrode Bursts, Shafer Lab (AID 2284013)
Outline: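 Rat cortical cultures, DIV 13/15; 40 min baseline, then 40 min with compound 0.03-40 uM, 37 C. Spikes: 300-5000 Hz band-pass, threshold 8x rms noise. Readout = % change in single-electrode bursts vs baseline, loss-of-signal fit.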

Structure (SMILES) | outcome | AC50
CO[C@H]1/C=C/O[C@@]2(C)Oc3c(C)c(O)c4c(O)c(c(/C=N/N5CCN(C)CC5)c(O)c4c3C2=O)NC(=O)/C(C)=C\C=C\[C@H](C)[C@H](O)[C@@H](C)[C@@H](O)[C@@H](C)[C@H](OC(C)=O)[C@@H]1C | inactive | 
O=c1[nH]sc2ccccc12 | inactive | 
CC1=CC(=O)/C(=C(/C)O)C(=O)O1 | inactive | 
CC(O)CC(C)(C)O (stereo not drawn) | inactive | 
CCN(CC)C(=O)c1cc(S(=O)(=O)Cc2ccccc2)c(N2CCC(c3ccccc3)CC2)cc1N(CC)CCN(C)C | inactive | 
CCCCCCCCCCCCO | inactive | 
O=C(O)c1ccccc1-n1cc(C(=O)O)c(=O)c2cc(Nc3c(F)cc(F)cc3Cl)c(Cl)cc21 | inactive | 
CC[C@@H]1C[C@H](N(Cc2cc(C(F)(F)F)cc(C(F)(F)F)c2)C(C)=O)c2cc(C(F)(F)F)ccc2N1C(=O)OC(C)C | inactive | 
O=C1O[C@H]([C@@H](O)CO)C(O)=C1O | inactive | 
Clc1ccccc1C(c1ccccc1)(c1ccccc1)n1ccnc1 |  | 3.26 µM (active)
COc1cccc([C@H](O)C2CCN(CCc3ccc(F)cc3)CC2)c1OC |  | 2.88 µM (active)
Cc1cn([C@H]2C[C@H](N=[N+]=[N-])[C@@H](CO)O2)c(=O)[nH]c1=O | inactive | 
CC(C)(C)c1cc(/C=C2\SC(N)=NC2=O)cc(C(C)(C)C)c1O | inactive | 
c1ccc2n[nH]nc2c1 | inactive | 
CN1C(=O)CC[C@H]1c1cccnc1 | inactive | 
CCN(Cc1cccc(S(=O)(=O)O)c1)c1ccc(C(=C2C=CC(=[N+](CC)Cc3cccc(S(=O)(=O)O)c3)C=C2)c2ccccc2S(=O)(=O)[O-])cc1 | inactive | 

Assay: CCTE_Shafer_MEA_acute_burst_duration_mean: CCTE's Neural Acute Assay for Mean Burst Duration, Shafer Lab (AID 2284014);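 note: hits are decreases in mean burst duration relative to DMSO controls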
Outline: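 Primary rat cortical neurons on 16-electrode MEA wells, treated on DIV 13 or 15 with compound (0.03-40 uM; ≥3 wells each). 40-min baseline and 40-min exposure recordings at 37 C; percent change in mean burst duration per well versus DMSO.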

Structure (SMILES) | outcome | AC50
CO[C@H]1/C=C/O[C@@]2(C)Oc3c(C)c(O)c4c(O)c(c(/C=N/N5CCN(C)CC5)c(O)c4c3C2=O)NC(=O)/C(C)=C\C=C\[C@H](C)[C@H](O)[C@@H](C)[C@@H](O)[C@@H](C)[C@H](OC(C)=O)[C@@H]1C | inactive | 
O=c1[nH]sc2ccccc12 | inactive | 
CC1=CC(=O)/C(=C(/C)O)C(=O)O1 | inactive | 
CC(O)CC(C)(C)O (stereo not drawn) | inactive | 
CCN(CC)C(=O)c1cc(S(=O)(=O)Cc2ccccc2)c(N2CCC(c3ccccc3)CC2)cc1N(CC)CCN(C)C |  | 0.553 µM (active)
CCCCCCCCCCCCO | inactive | 
O=C(O)c1ccccc1-n1cc(C(=O)O)c(=O)c2cc(Nc3c(F)cc(F)cc3Cl)c(Cl)cc21 | inactive | 
CC[C@@H]1C[C@H](N(Cc2cc(C(F)(F)F)cc(C(F)(F)F)c2)C(C)=O)c2cc(C(F)(F)F)ccc2N1C(=O)OC(C)C |  | 4.21 µM (active)
O=C1O[C@H]([C@@H](O)CO)C(O)=C1O | inactive | 
Clc1ccccc1C(c1ccccc1)(c1ccccc1)n1ccnc1 | inactive | 
COc1cccc([C@H](O)C2CCN(CCc3ccc(F)cc3)CC2)c1OC | inactive | 
Cc1cn([C@H]2C[C@H](N=[N+]=[N-])[C@@H](CO)O2)c(=O)[nH]c1=O | inactive | 
CC(C)(C)c1cc(/C=C2\SC(N)=NC2=O)cc(C(C)(C)C)c1O | inactive | 
c1ccc2n[nH]nc2c1 | inactive | 
CN1C(=O)CC[C@H]1c1cccnc1 | inactive | 
CCN(Cc1cccc(S(=O)(=O)O)c1)c1ccc(C(=C2C=CC(=[N+](CC)Cc3cccc(S(=O)(=O)O)c3)C=C2)c2ccccc2S(=O)(=O)[O-])cc1 | inactive | 

Assay: CCTE_Shafer_MEA_acute_per_burst_spike_number_mean: CCTE's Neural Acute Assay for Average Number of Spikes Per Burst, Shafer Lab (AID 2284015);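 note: hits are decreases in mean spikes per burst versus baseline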
Outline: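 Percent change in mean spikes per single-electrode burst is compared between a 40 min baseline and a 40 min recording with compound (0.03-40 uM). Cultures were rat cortical neurons on MEA plates at DIV 13 or 15, recorded at 37 C, with DMSO as the negative control.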

Structure (SMILES) | AC50 | outcome
CO[C@H]1/C=C/O[C@@]2(C)Oc3c(C)c(O)c4c(O)c(c(/C=N/N5CCN(C)CC5)c(O)c4c3C2=O)NC(=O)/C(C)=C\C=C\[C@H](C)[C@H](O)[C@@H](C)[C@@H](O)[C@@H](C)[C@H](OC(C)=O)[C@@H]1C | 12.5 µM (active) | 
O=c1[nH]sc2ccccc12 |  | inactive
CC1=CC(=O)/C(=C(/C)O)C(=O)O1 |  | inactive
CC(O)CC(C)(C)O (stereo not drawn) |  | inactive
CCN(CC)C(=O)c1cc(S(=O)(=O)Cc2ccccc2)c(N2CCC(c3ccccc3)CC2)cc1N(CC)CCN(C)C | 1.54 µM (active) | 
CCCCCCCCCCCCO | 20 µM (active) | 
O=C(O)c1ccccc1-n1cc(C(=O)O)c(=O)c2cc(Nc3c(F)cc(F)cc3Cl)c(Cl)cc21 | 20 µM (active) | 
CC[C@@H]1C[C@H](N(Cc2cc(C(F)(F)F)cc(C(F)(F)F)c2)C(C)=O)c2cc(C(F)(F)F)ccc2N1C(=O)OC(C)C |  | inactive
O=C1O[C@H]([C@@H](O)CO)C(O)=C1O |  | inactive
Clc1ccccc1C(c1ccccc1)(c1ccccc1)n1ccnc1 | 5.84 µM (active) | 
COc1cccc([C@H](O)C2CCN(CCc3ccc(F)cc3)CC2)c1OC |  | inactive
Cc1cn([C@H]2C[C@H](N=[N+]=[N-])[C@@H](CO)O2)c(=O)[nH]c1=O |  | inactive
CC(C)(C)c1cc(/C=C2\SC(N)=NC2=O)cc(C(C)(C)C)c1O |  | inactive
c1ccc2n[nH]nc2c1 |  | inactive
CN1C(=O)CC[C@H]1c1cccnc1 |  | inactive
CCN(Cc1cccc(S(=O)(=O)O)c1)c1ccc(C(=C2C=CC(=[N+](CC)Cc3cccc(S(=O)(=O)O)c3)C=C2)c2ccccc2S(=O)(=O)[O-])cc1 |  | inactive
